Shown are actives, neighbours in structure and some others; about 12% of the full set was active somewhere.
ALDH1A1 block = qHTS Assay for Inhibitors of Aldehyde Dehydrogenase 1 (ALDH1A1); Purified ALDH1A1, NADH fluorescence, propionaldehyde substrate; 7.3% of 220,000 active; Aldehyde dehydrogenase 1A1 (Homo sapiens), P00352; Potency, µM (titrated, usually from 75.3 µM), inactives show at the highest dose activity, negative = inhibition, hits mostly inhibitors; active = well fitted inhibition curve with a large enough effect, not every such curve was filed as active; inconclusive = small, poorly fitted or top-dose-only effect, or another doubt; inactive = no such curve, though single readings can be large or run the other way;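 note: plate controls were no enzyme wells and a reference inhibitor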
PLK1 PBD block = qHTS for Inhibitors of PLK1-PDB (polo-like kinase 1 - polo-box domain): Primary Screen; Serine/threonine-protein kinase PLK1 (Homo sapiens), P53350; Plk1 PBD binding of FITC phosphopeptide, fluorescence polarization; Potency, µM, inactives show max response, negative = inhibition, most hits filed as inhibitors; 2.8% of 360,000 active; note: series mostly up to about 57 µM; nearly all actives have a fitted effect of over 65% in size
Sfp PPTase inh = qHTS Assay for Inhibitors of Bacillus subtilis Sfp phosphopantetheinyl transferase (PPTase); Potency, µM, inactives show largest response in the series, negative = inhibition, usual class: inhibitors; 4'-phosphopantetheinyl transferase ffp (Bacillus subtilis), Q9F4F7; Biochemical Sfp PPTase activity, qHTS; AID 1490, 2009; 3.5% of 310,000 active;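 note: the enzyme is Sfp with the accession as filed and its product quenches rhodamine fluorescence; 0% = enzyme reaction without inhibitor and -100% = no enzyme wells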
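Buffer: 50 mM Hepes-Na pH 7.6, 10 mM MgCl2, 0.01% Nonidet P-40, 0.01% BSA. Enzyme 15 nM, pre-exposed to compound 15 min; substrates then added and fluorescence change tracked over 30 min.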
RORgamma inh = qHTS for inhibitors of ROR gamma transcriptional activity. AID 2551, 2010. 5.4% of 310,000 active. Potency, µM (highest dose often 53.6 µM), for the others: at the highest dose activity change, negative = inhibition, usual class: inhibitors. Drosophila S2 Gal4-RORgamma UAS-luciferase reporter, 20 h; note: nearly all actives have a fitted effect of over 60% in size
Target sequence (P51450 whole entry, looked up, the tested form may be a part): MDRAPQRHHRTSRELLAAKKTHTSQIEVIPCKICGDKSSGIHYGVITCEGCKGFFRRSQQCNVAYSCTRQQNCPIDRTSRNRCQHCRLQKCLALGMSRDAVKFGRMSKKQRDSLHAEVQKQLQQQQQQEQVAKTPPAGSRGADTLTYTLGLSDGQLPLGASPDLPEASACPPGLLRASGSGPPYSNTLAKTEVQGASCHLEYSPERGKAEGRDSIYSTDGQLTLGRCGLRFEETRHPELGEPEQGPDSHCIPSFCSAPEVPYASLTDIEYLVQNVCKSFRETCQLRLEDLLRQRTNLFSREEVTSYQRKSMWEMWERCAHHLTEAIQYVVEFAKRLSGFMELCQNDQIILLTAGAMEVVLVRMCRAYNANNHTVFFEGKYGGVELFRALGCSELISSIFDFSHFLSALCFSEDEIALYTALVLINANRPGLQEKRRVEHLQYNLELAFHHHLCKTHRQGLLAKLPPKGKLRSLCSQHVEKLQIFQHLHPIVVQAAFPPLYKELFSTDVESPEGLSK
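Drosophila S2 cells stably expressing Gal4-DBD/mouse RORγ fusion under metallothionein promoter plus UAS-luciferase; compound 1 h, then 700 uM CuSO4 induction for 20 h at ambient temperature; inhibition read as reduced luminescence.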
VP16 counter = VP16 counterscreen qHTS for inhibitors of ROR gamma transcriptional activity. 3.5% of 310,000 active. Drosophila S2 Gal4-VP16 UAS-luciferase, luminescence, 20 h. Potency, µM (series often up to 53.6 µM), without a hit: at the highest dose activity, negative = inhibition, hits mostly inhibitors. AID 2546, 2010;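 note: Gal4-VP16 expression switched on by copper sulfate through the metallothionein promoter; nearly all actives have a fitted effect of over 50% in size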
* = called active by the depositor; u = inconclusive; x = no result shown; [ ] = dose if it differs, or a comment. Unless noted, calls come from the whole dose curve; as a rule, active = well fitted curve in the direction sought with a large enough effect; inconclusive = small, poorly fitted or top-dose-only effect, or another doubt; inactive = no such curve, though single readings can be large; an effect the other way counts as inactive or inconclusive. Unless noted, % is set by controls: 0 for no effect and ±100 for the full control effect; potency is the fitted concentration of half-maximal effect.

SMILES	ALDH1A1 block	PLK1 PBD block	Sfp PPTase inh	RORgamma inh	VP16 counter
COCCNC(=O)c1ccc2c(=O)n(Cc3ccco3)c(SCC(=O)NC3CCCC3)nc2c1	7.94µM*	0.6%	3.1%	-0.5%	-3.2%
CN(C)c1nc(=NCc2ccco2)ss1	10µM*	2.67µM*	0.501µM*	u	u
O=S1(=O)C[C@@H](N2CCOCC2)[C@H](N2CCOCC2)C1	u	-8.4%	70.8µM*	1.3%	-4.8%
CC(NC(=O)C1CCCN1C(=O)CN)C(=O)O (configuration not stated)	x	x	u	-2.8%	-6.7%
COc1ccc(S(=O)(=O)N2CCC[C@H]2C(=O)N2CCC[C@H]2C(=O)NCc2ccc(F)cc2F)cc1C	x	2.5%	x	x	x
Cc1ccc(C(=O)Cn2ncsc2=N)cc1	u	-5.1%	-15.0%	-32.0%	18.6%
COc1ccccc1CNc1ncccn1	x	-15.8%	79.4µM*	-2.6%	0.6%
CCOC(=O)c1nc(N)c(=O)n(-c2ccc(C)cc2)n1	5.0%	-1.5%	20.6%	25.7%	-12.3%
COc1ccc(CNC(=O)COC(=O)c2cc(C)oc2C)cc1	x	-8.1%	x	x	x
Cc1ccc(S(=O)(=O)NC(=O)C2(C)CCN2C(=O)CC2CCCC2)cc1 (configuration not stated)	x	-2.4%	x	x	x
COc1ccc(C(=O)Oc2ccc(/C=N/O)cc2)cc1	2.7%	-6.9%	-6.3%	11.2µM*	11.2µM*
CC(C)(C)c1cc(C(=O)CCN2CCOCC2)cc(C(C)(C)C)c1O	x	u	-9.0%	-95.4%	u
CCOc1ccc(/C=C/C(=O)c2cc(Br)ccc(=O)c2O)cc1	u	u	20µM*	u	22.4µM*
Fc1ccc(CNC(=S)NCc2ccc(F)cc2)cc1	2.4%	-9.5%	19.5%	11.2µM*	u
CC(C)(C)OC(=O)N1CCC(c2cc(=O)n3[nH]cc(C(=O)Nc4ccc(F)c(Cl)c4)c3n2)CC1	x	23.8µM*	8.2%	-7.6%	5.2%
C=CCn1c(COc2ccccc2)nnc1SC(C)C(=O)N/N=C/c1cc(Cl)ccc1O (configuration not stated)	10.3%	26.7µM*	15.0%	12.6µM*	u
COc1ccc(Cl)cc1-c1n[nH]c(=S)n1Cc1ccccc1	x	-9.7%	-0.7%	5.01µM*	5.01µM*
Cc1cc(C)cc(NS(=O)(=O)c2ccc3[nH]cc(C(=O)N4CCc5ccccc54)c(=O)c3c2)c1	10µM*	2.3%	-6.7%	u	-6.1%
COc1ccc(Oc2ncc3nc(-c4ccc(Cl)cc4)c(=O)n(C)c3n2)cc1	-4.2%	x	-4.1%	-1.8%	-4.2%
Cc1cccc2cc(CN(Cc3nnnn3C3CCCC3)C3CCCCC3)c(=O)[nH]c12	x	-15.0%	x	x	x
COc1ccc(Cn2c(-c3ccco3)nc3oc4cc(OC)ccc4c(=O)c3c2=O)cc1	-1.1%	-12.3%	5.2%	38.9%	5.5%
Cc1ccc(OCCOCCN2CCCCC2)c([N+](=O)[O-])c1	u	-5.2%	56.2µM*	32.6%	-6.3%
OCCNCc1ccc(OCc2ccc(Cl)cc2Cl)cc1	4.8%	3.3%	-12.5%	12.6µM*	-2.1%[10 µM]
O=C(CCn1cccc1)N1CCc2ccccc21	u	-15.2%	1.3%	15.0%	29.0%
Cc1ccc2cc(CN(CC3CCCO3)C(=O)C(C)C)c(=O)[nH]c2c1 (configuration not stated)	u	-9.4%	17.3%	u	17.1%
Cc1ccc(NC(=O)c2cnc(N3CCN(c4ccccn4)CC3)c3ccccc23)c(Br)c1	u	23.8µM*	-14.6%	u	u
O=[N+]([O-])c1cc(CN2CCCC2)c2cccnc2c1O	-6.1%	-21.6%	-2.1%	u	u
CN(Cc1ccccc1)C(=O)C1CCN(S(=O)(=O)c2cc([N+](=O)[O-])ccc2Cl)CC1	6.31µM*	-14.1%	6.5%	u	-26.2%
